In all, about 370,000 compounds went through this assay and about 4,700 (1.3%) were called active. This excerpt belongs to a sample that is enriched for actives. A number with no mark means an inactive call.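 Rule for the calls: active = inhibition above the plate cutoff, the mean of all test compounds on that plate plus 3 SD (cut at about 35% in these data); inactive = the rest.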

This test can be described thus: small molecules binding CAG repeat RNA – biochemical, fluorescence, primary screen (AID 651821).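 Note: 0% = DMSO alone and 100% = 100 µM mitoxantrone as full dye displacement; higher means more dye released from RNA so lower well fluorescence.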 Conditions: r(CAG) RNA repeat, TO-PRO-1 dye displacement fluorescence; at 3 µM; active compounds read high.
As a reminder, the inhibition is the change of the read-out against control, counted positive when it falls. Regarding `CCN(CC(=O)NCc1cccs1)C(=O)c1cccc(S(=O)(=O)Nc2ccccc2OC)c1`, the inhibition was -2.88%.

Regarding `COc1ccc(OCC(=O)Nc2nnc(-c3ccco3)s2)cc1`, the inhibition was 35.6% (active). As to `O=C(CN1CCC(NC(=O)NCc2ccccc2)CC1)Nc1ccc2c(c1)OCCO2`, the inhibition is 0.82%. With `O=C(/C=C/c1cn(-c2ccccc2)nc1-c1ccc2c(c1)OCCO2)NCCCN1CCOCC1`, the inhibition is -0.21%. The same measure for `COc1ccc(-c2ccccc2C2Cc3nnccc3CN2C(=O)Nc2ccccc2)cc1` (configuration not stated): 8.81%; for `COc1ccc(-c2cc(=O)oc3cc(OCC(=O)N(C)C4CCS(=O)(=O)C4)ccc23)cc1` (configuration not stated): -1.96%; for `CCCc1cc(=O)[nH]c(SCC(=O)N2C(C)CCCC2C)n1` (configuration not stated): -1.93%. Regarding `COc1ccc(OCCCC(=O)Nc2nnc(C3CCCO3)s2)cc1` (configuration not stated), the inhibition is -2.42%. The same measure for `OC(c1ccccc1)c1nc(-c2cnc3ccccc3c2)cs1` (configuration not stated): 16.2%; for `Cc1cc(C)c(C#N)c(SCc2[nH]nc3c2C(c2ccccc2)C(C#N)=C(N)O3)n1` (configuration not stated): 38.2% (active).

On to `CCOC(=O)C1=CC[C@@H](c2ccccc2)N(S(=O)(=O)c2ccc(C)cc2)[C@H]1c1ccc(CC)cc1`, for which the inhibition is 2.92%. As for `C=CCN1C(=O)[C@@H](CC(=O)NCCCCc2ccccc2)[C@]2(C(=O)OCC)CCCCC/C=C/12`, the inhibition was 3.6%.

For `C/C=C/c1ccc(OCC(=O)NNC(=O)CN(C)S(=O)(=O)c2ccc(C)cc2)c(OC)c1`, the inhibition was 1.87%. The same measure for `CCOC(=O)[C@@]12CCC3=C1N(CCC3)C(=O)[C@H](CC(=O)N1CCN(C(=O)c3ccco3)CC1)C2`: 4.55%.

Turning to `COc1ccc(-c2cc(C(=O)NC(C(=O)O)C(C)C)c(C)o2)cc1OC` (configuration not stated), the inhibition is 6.76%. Then `Cc1cc(C)nc(NS(=O)(=O)c2ccc(N/C=C\C(=O)c3cccs3)cc2)n1`, with 10.2%; and `Fc1cccc(Cc2c(-c3cccc(Cl)c3)nc3ccc(Br)cn23)c1`, with 48.3% (active); and `CCn1c2ccccc2c2cc(NC(=O)CSc3nnc(-c4ccccc4)n3-c3ccc(C)cc3)ccc21`, with 11.4%. As to `COC(=O)C1[C@H]2SC(C)(C)C(C(=O)OC)N2C(=O)N1Cc1nc2ccccc2s1` (some centres not stated), the inhibition is -2.88%. With `Cc1cccc(OCC(=O)NC2CC(C)(C)NC(C)(C)C2)c1`, the inhibition was 0.76%. In the case of `C[C@H]([C@@H](O)[C@@H](O)[C@@H](C)C(C)(C)C)[C@H]1CC[C@H]2C3CC[C@H]4C[C@H](OS(=O)(=O)O)[C@@H](OS(=O)(=O)O)C[C@]4(C)[C@H]3CC[C@]12C` (some centres not stated), the inhibition is 88.4% (active). As for `COc1cc(C(=O)NCC(c2ccco2)N2CCCC2)ccc1OCc1ccccc1` (configuration not stated), the inhibition was 3.03%. The same measure for `COC(=O)[C@]1(Cc2ccccc2)NC=C(C(=O)c2ccccc2)[C@@H]1c1cccc(OC)c1`: 4.57%; for `O=C(O)c1ccc(NC(=O)c2ccc(COc3ccc(Cl)cc3)o2)cc1`: 22.1%. For `O=C1Nc2ccccc2OC1CC(=O)N1CCCCCCC1` (configuration not stated), the inhibition was 4.22%. Then `O=c1oc2ccccc2c(NC2CCCCC2)c1NS(=O)(=O)c1ccc(Cl)cc1`, with 5.21%; and `CC(=O)Nc1ccc(CN2CCC(Oc3ccc(C(=O)N4CCCC4)cc3)CC2)cc1`, with -7.88%. Then `O=[N+]([O-])c1cc(Cl)cc(/C=N/NC(=S)Nc2cc(S(=O)(=O)N3CCOCC3)ccc2Cl)c1O`, with 37.7% (active). Consider `COc1ccccc1C(=O)NCCC(=O)NN1C(=O)NC2(CCCCC2)C1=O`, for which the inhibition is -4.93%. As for `Cc1[nH]nc2c1C(c1ccc(Br)cc1)NC2=O` (configuration not stated), the inhibition was 2.38%. In the case of `COC(=O)c1sccc1NC(=O)CSc1ccccc1NS(=O)(=O)c1cc(Cl)ccc1Cl`, the inhibition is 59.2% (active).

With `O=C(CN1CCN(c2ncc(C(F)(F)F)cc2Cl)CC1)Nc1ccc2c(c1)OCO2`, the inhibition was -4.82%.

With `O=C(N/N=C/c1cccnc1)c1cc2ccccc2cc1O`, the inhibition is 46.1% (active). On to `CN[C@H]1C[C@H]2c3cc(N4CCOCC4)ccc3CCN2C[C@H]1[C@H](C)O`, for which the inhibition is 0.53%.

Regarding `NC(c1csc(NC(=O)Nc2cccc(C(F)(F)F)c2)n1)C1CCCCC1` (configuration not stated), the inhibition was 35.2% (active).

As to `CC(=O)c1c(C)[nH]c(C(=O)OCC(=O)Nc2sc3c(c2C#N)CCCC3)c1C`, the inhibition is 19.6%.

As to `CC(=O)OC12CCCN(C1)/C(=C/c1ccncc1)C2` (configuration not stated), the inhibition is 3.52%.

As to `O=C1c2cccc3cccc(c23)C(=O)N1c1cccc(O)c1`, the inhibition was 4.62%. Then `O=C(COC(=O)c1ccc2ncsc2c1)Nc1ccc(Cl)cc1`, with 7.21%; and `COc1ccc(NS(=O)(=O)c2ccc(C(=O)Nc3c(C)n(C)n(-c4ccccc4)c3=O)cc2)cc1`, with 10.7%; and `N#CC1(NC(=O)COC(=O)Cc2n[nH]c(=O)c3ccccc23)CCCCC1`, with -1.83%. Regarding `CC(Oc1ccc2ccccc2c1)C(=O)NNC(=S)NC(=O)c1ccco1` (configuration not stated), the inhibition is 48.2% (active).

Consider `COc1ccc(CNS(=O)(=O)c2cc(Br)ccc2Br)cc1`, for which the inhibition is 2.67%. Then `CC(C)(C)OC(=O)NCc1cc(F)ccc1/C=C/S(=O)(=O)NCCc1ccccc1`, with -0.33%.

Regarding `OC(c1ccccc1)(c1ccccc1)C1CCN(CCCOc2ccc(-c3ccsc3)cc2)CC1`, the inhibition is 9.5%. The same measure for `CCOc1c(Br)cc(/C=C2\C(=O)N(CCC#N)N=C2C)cc1OC`: 16.2%; for `COC(=O)[C@]12C[C@H](CC(=O)NCCCCc3ccccc3)C(=O)N(Cc3ccc4c(c3)OCO4)C1=C[C@H](C(C)(C)C)O[C@@H]2C`: 9.49%.

With `CCCCCCCCN1C(=O)[C@@H](CC(=O)NCc2ccc(C)o2)C[C@@]2(C(=O)OC)C1=C[C@H](C(C)(C)C)O[C@@H]2C`, the inhibition was 1.42%. Take `CCOC(=O)[C@]12CCCC3=C1N(CCC3)C(=O)[C@@H](CC(=O)NCC13CC4CC(CC(C4)C1)C3)C2`: the inhibition was -1.58%.

For `CCc1c(-c2ccccc2OC)ncn1CCc1ccccc1OC`, the inhibition is -2.09%. Then `O=C(N/N=C/c1ccsc1)c1cc(O)cc(O)c1`, with 9.53%; and `C=CCn1c(C2CC(=O)N(c3ccc(C)cc3)C2)nc2ccccc21` (configuration not stated), with -6.52%.

For `O=S(=O)(NC(=S)Nc1ccccc1)c1ccc(F)cc1`, the inhibition was 1.19%.

On to `COC(=O)[C@]1(C#N)CC(=O)N(CC2CCCCC2)[C@@H]1c1ccccc1`, for which the inhibition is 0.85%. For the compound `CC(CCN1CCC(C(O)(c2ccccc2)c2ccccc2)CC1)Oc1ccc([N+](=O)[O-])cc1Cl` (configuration not stated), the inhibition was 2.17%. `CCCCCCCCNS(=O)(=O)/C=C/c1cc(C)ccc1CNC(=O)OC(C)(C)C`: the inhibition was 5.11%. `COc1ccc(CN2C/C(=C/c3ccccc3)N3C(=O)C[C@@H](c4ccccc4)N=C23)c(OC)c1`: the inhibition is 2.75%. Then `C=CCN1C(=O)[C@H](CC(=O)N2CCN(C(=O)OCC)CC2)[C@@]2(C(=O)OCC)CCCC=C12`, with 0.1%. Consider `O=C(NCc1ccc(Cl)cc1)C1CCCN(c2nc3ccccc3o2)C1` (configuration not stated), for which the inhibition was 5.58%.

On to `O=C(O)c1ccc2c(c1)C(=O)N(c1ccc(/C=C/C(=O)c3ccccc3)cc1)C2=O`, for which the inhibition is 46.3% (active). On to `CCCCC[C@@H]1C=C(C(=O)O)[C@H](c2ccc(C#N)cc2)N1S(=O)(=O)c1ccc(C)cc1`, for which the inhibition is 62.3% (active). As to `Cc1cccc(C(=O)Nc2c(-c3ccc(F)cc3)nc3ncccn23)c1`, the inhibition is 0.58%.

Consider `COc1ccc2c(c1)N(C)/C(=C1/SC(=S)N(NC(C)=O)C1=O)S2`, for which the inhibition is 5.15%. Turning to `COc1cc(/C=C/C(=O)O)cc(S(=O)(=O)Nc2ccccc2SC)c1OC`, the inhibition was 8.56%. Then `Cc1ccc(NC(=O)Cc2cccc(F)c2)c(S(=O)(=O)N2CCOCC2)c1`, with -0.87%; and `O=C(N[C@H](Cc1ccccc1)C(=O)N1CCCN(Cc2cccs2)CC1)[C@H]1O[C@@H](n2ccc(=O)[nH]c2=O)[C@H](O)[C@@H]1O`, with 1.68%.

As for `CCCc1nc2c([nH]1)C(c1cccnc1)C(C#N)=C(N)O2` (configuration not stated), the inhibition was 0.75%.

For the compound `CN(C(N)=NC(=O)/C=C/c1ccccc1)C(C#Cc1ccccc1)Cc1ccccc1` (configuration not stated), the inhibition was 3.26%. Turning to `CCCc1cc(=O)[nH]c(SCC(=O)Nc2sc3c(c2C#N)CCCC3)n1`, the inhibition was 40.9% (active). The same measure for `CC1CC(C)CN(S(=O)(=O)c2ccc(C(=O)NN3CCOCC3)cc2)C1` (configuration not stated): -3.03%; for `Cc1ccc(S(=O)(=O)N2C[C@H]3C(=O)C[C@@H](c4cccc5ccccc45)N(S(=O)(=O)c4ccc(C)cc4)[C@H]3C[C@H]2c2ccc(Cl)cc2)cc1`: 13.6%; for `O=C(O)Cn1cnc2c(NCc3ccccc3)ncnc21`: 2.28%. In the case of `O=C(O)CCn1cc(/C=C/C(=O)c2ccc(Cl)cc2)c(-c2cccc(Br)c2)n1`, the inhibition is 82.8% (active). Consider `O=C(O)c1[nH]c2ccccc2c1C(c1cccc(O)c1)c1c(C(=O)O)[nH]c2ccccc12`, for which the inhibition was 61.1% (active). The same measure for `O=C(O)C1CC=C(Cl)CC1C(=O)NCc1ccccc1` (configuration not stated): 1.32%; for `CC1(C(=O)NS(=O)(=O)c2ccc(Cl)cc2)CCN1C(=O)CC1CCCC1` (configuration not stated): 9.21%. Then `COC(=O)[C@]12C[C@H](CC(=O)NCc3ccccc3)C(=O)N(CCc3ccc(OC)c(OC)c3)C1=C[C@H](C(C)(C)C)O[C@@H]2C`, with -2.21%; and `CCOC(=O)N1CCN(C(=O)C[C@H]2C[C@@]3(C(=O)OC)C(=C[C@H](C4CCCC4)O[C@@H]3C)N(Cc3ccccc3)C2=O)CC1`, with 1.98%; and `O=C(Nc1cccc(F)c1)c1cc(-c2ccco2)nc2ccccc12`, with 35% (active).

As for `Cc1ccc(NC(=S)NNC(=O)CSc2nnc(SCc3ccccc3Cl)s2)cc1`, the inhibition is 47.2% (active).

Regarding `CCN(CCCNC(=O)C1CCN(S(=O)(=O)c2cnc[nH]2)CC1)c1ccccc1`, the inhibition was 1.6%.

Turning to `COc1ccc(Cn2ccc3ccc(-c4ccc5ccn(Cc6ccccc6C)c5c4)cc32)cc1`, the inhibition was 15.1%.

Source of the values: PubChem BioAssay AID651821 (The Scripps Research Institute Molecular Screening Center, 2012).
